From PubChem BioAssay (NCI) come the findings set out here.

Among the test systems are RPMI-8226 leukemia; OVCAR-8 ovarian; OVCAR-5 ovarian; OVCAR-4 ovarian; SK-OV-3 ovarian; IGROV1 ovarian; OVCAR-3 ovarian; HS 578T breast; NCI/ADR-RES ovarian; T-47D breast; BT-549 breast; MDA-MB-435 melanoma; SW-620 colon; MCF7 breast; HCT-116 colon; HCC-2998 colon; KM12 colon.
Experiment in all cases: NCI-60 one-dose screen, 48 h (100 = growth as untreated, 0 = no growth, -100 = all killed)
Holding throughout (conditions): 10 µM unless noted

Compounds without any hit were thinned out: in the full panel of roughly 83,000, 20% have a hit.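 48-hour exposure, single concentration, 96-well plates; percent growth endpoint where 0 means no net growth. Active: below 10.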 Values without a mark were called inactive. The source made the active and inactive calls.

As for `COc1ccc(/C=C/c2c(C(=O)/C=C/c3ccc(C(F)(F)F)cc3)c(C)nc3ccccc23)cc1`, the growth in the test with RPMI-8226 leukemia was -25.7% (active); in the test with OVCAR-8 ovarian, 9.68% (active); in the test on OVCAR-5 ovarian, -33.6% (active); with OVCAR-4 ovarian, -6.41% (active); in the test on SK-OV-3 ovarian, 27.3%; with IGROV1 ovarian, -57.2% (active). Besides, the growth in the test with OVCAR-3 ovarian was -71% (active); with HS 578T breast, 1.9% (active); with NCI/ADR-RES ovarian it was 2.01% (active); in the test on T-47D breast it was -13.3% (active); with BT-549 breast, -14.2% (active); with MDA-MB-435 melanoma, -56.5% (active). Besides, the growth was -42.3% (active) in the test with SW-620 colon; 1.41% (active) in the test with MCF7 breast; -67.8% (active) in the test on HCT-116 colon; -77% (active) with HCC-2998 colon; -67.6% (active) with KM12 colon.
As for `COc1cc(CCC[P+](c2ccccc2)(c2ccccc2)c2ccccc2)c(OC)c2c1OCO2`, the growth in the test on RPMI-8226 leukemia was 10.4%; in the test on OVCAR-8 ovarian it was 9.83% (active); in the test with OVCAR-5 ovarian, 64.6%; in the test on OVCAR-4 ovarian, 11.1%; in the test on SK-OV-3 ovarian it was 27.2%; with IGROV1 ovarian, 32.5%. Further, the growth is 5% (active) in the test with OVCAR-3 ovarian; 38.4% in the test with HS 578T breast; 98.5% in the test with NCI/ADR-RES ovarian; 13.9% in the test on T-47D breast; 15.8% with BT-549 breast; 3.48% (active) in the test with MDA-MB-435 melanoma. Also, the growth was 31.1% in the test on SW-620 colon; 9.9% (active) with MCF7 breast; 16.4% in the test on HCT-116 colon; 26.7% with HCC-2998 colon; 6.93% (active) with KM12 colon.
In the case of `CN1CCN(c2ccc(-c3cc4c(Nc5ccc(F)c(Cl)c5)ncnn4c3)cn2)CC1`, the growth in the test on RPMI-8226 leukemia was 3.77% (active); with OVCAR-8 ovarian, 77.1%; in the test with OVCAR-5 ovarian it was 97.8%; in the test with OVCAR-4 ovarian, 88.4%; in the test on SK-OV-3 ovarian, 110%; in the test on IGROV1 ovarian, 89.5%. For the same compound, the growth in the test on OVCAR-3 ovarian was 98.6%; in the test on HS 578T breast it was 76.9%; with NCI/ADR-RES ovarian, 83.6%; with T-47D breast, 96.2%; in the test on BT-549 breast, 105%; with MDA-MB-435 melanoma, 96.1%. The growth in the test with SW-620 colon is 40.4%; in the test with MCF7 breast, 77.4%; with HCT-116 colon, 1.89% (active); with HCC-2998 colon, 98.6%; in the test with KM12 colon, 93.7%.
Consider `CCOC(=O)Cn1c(C)c(/C=N/NC(=O)c2cc3c(ccc4ccccc43)o2)c2ccccc21`, for which the growth with RPMI-8226 leukemia is 10.6%; in the test with OVCAR-8 ovarian, 15.5%; with OVCAR-5 ovarian, 40%; with OVCAR-4 ovarian, 51%; with SK-OV-3 ovarian, 6.12% (active); in the test on IGROV1 ovarian it was 26.3%. In addition, the growth with OVCAR-3 ovarian was 0.688% (active); in the test on HS 578T breast, 34.7%; with NCI/ADR-RES ovarian it was 8.7% (active); in the test on T-47D breast, 58.7%; with BT-549 breast it was 35.3%; in the test on MDA-MB-435 melanoma it was -11.4% (active). The growth in the test with SW-620 colon was 30.4%; with MCF7 breast, 17%; with HCT-116 colon it was 8.16% (active); with HCC-2998 colon, 31.3%; in the test on KM12 colon, 15.6%.
With `O=C(CSc1nccc(Nc2ccc(S(=O)(=O)Nc3nccs3)cc2)n1)c1ccc(C(F)(F)F)cc1`, the growth with RPMI-8226 leukemia was 104%; with OVCAR-8 ovarian, 96.2%; in the test with OVCAR-5 ovarian, 111%; with OVCAR-4 ovarian, 106%; in the test on SK-OV-3 ovarian it was 96.9%; in the test with IGROV1 ovarian, 91.1%. Moreover, the growth was 112% in the test on OVCAR-3 ovarian; 98.5% with HS 578T breast; 98.5% in the test on NCI/ADR-RES ovarian; 82.1% in the test on T-47D breast; 88.2% with BT-549 breast; 99% in the test on MDA-MB-435 melanoma. The growth in the test with SW-620 colon is 102%; in the test with MCF7 breast it was 94.2%; in the test on HCT-116 colon, 86.7%; in the test with HCC-2998 colon, 112%; in the test on KM12 colon it was 106%.
Take `CN(C(=O)NCc1cccc(F)c1Cl)[C@H](COC(=O)Nc1cc2ccccc2cn1)CC(O)CO` (stereo partly drawn): the growth in the test with RPMI-8226 leukemia is 119%; in the test with OVCAR-8 ovarian, 88.1%; in the test on OVCAR-5 ovarian, 95.8%; in the test on OVCAR-4 ovarian, 94.6%; in the test with SK-OV-3 ovarian it was 78.5%; with IGROV1 ovarian, 71.9%. The growth with OVCAR-3 ovarian was 103%; in the test with HS 578T breast, -0.749% (active); in the test on NCI/ADR-RES ovarian, 98.6%; with T-47D breast, 89%; in the test on BT-549 breast, 43.9%; in the test with MDA-MB-435 melanoma, 104%. In addition, the growth is 92.2% with SW-620 colon; 98.9% in the test with MCF7 breast; 95.4% in the test on HCT-116 colon; 110% in the test with HCC-2998 colon; 104% with KM12 colon.
With `CC(=O)CC(c1ccccc1)c1c(C)[nH]c2ccccc12` (stereo not drawn), the growth was 94.4% with RPMI-8226 leukemia; 97.4% in the test on OVCAR-8 ovarian; 94.2% with OVCAR-5 ovarian; 100% in the test with OVCAR-4 ovarian; 104% with SK-OV-3 ovarian; 91.5% in the test with IGROV1 ovarian. For the same compound, the growth in the test with OVCAR-3 ovarian is 95.9%; in the test on HS 578T breast it was 84.6%; in the test on NCI/ADR-RES ovarian, 93.6%; in the test with T-47D breast, 99.5%; in the test with BT-549 breast, 112%; with MDA-MB-435 melanoma it was 100%. For the same compound, the growth in the test on SW-620 colon was 92.1%; with MCF7 breast it was 96.2%; in the test on HCT-116 colon, 89.6%; in the test on HCC-2998 colon, 110%; with KM12 colon it was 100%.
In the case of `C=C(C)[C@@H]1CC[C@]2(N=C=O)CC[C@]3(C)[C@H](CC[C@@H]4[C@@]5(C)Cc6c([nH]c7ccccc67)C(C)(C)[C@@H]5CC[C@]43C)[C@@H]12`, the growth with RPMI-8226 leukemia is 18.8%; in the test on OVCAR-8 ovarian, 70.7%; with OVCAR-5 ovarian, 92.9%; in the test on OVCAR-4 ovarian, 72.7%; with SK-OV-3 ovarian, 89.4%; in the test with IGROV1 ovarian, 84.3%. Further, the growth is 89.2% in the test on OVCAR-3 ovarian; 92% in the test on HS 578T breast; 83.5% in the test on NCI/ADR-RES ovarian; 62.4% in the test on T-47D breast; 84.3% with BT-549 breast; 86.4% in the test with MDA-MB-435 melanoma. Moreover, the growth is 78% with SW-620 colon; 39.5% with MCF7 breast; 11.6% in the test with HCT-116 colon; 98.4% in the test with HCC-2998 colon; 70.5% with KM12 colon.
For `C#C[C@]1(O)CC[C@H]2[C@@H]3CC=C4c5sc(Nc6ccccc6)nc5CC[C@]4(C)[C@H]3CC[C@@]21C`, the growth in the test on RPMI-8226 leukemia is -32.1% (active); with OVCAR-8 ovarian, 33.8%; in the test with OVCAR-5 ovarian, 52%; in the test on OVCAR-4 ovarian, 51.6%; in the test with SK-OV-3 ovarian it was -35.3% (active); in the test on IGROV1 ovarian it was 46.7%. Further, the growth was 31.5% with OVCAR-3 ovarian; -19.9% (active) with HS 578T breast; 38.2% in the test on NCI/ADR-RES ovarian; 28.6% with T-47D breast; 19.9% with BT-549 breast; 34.4% in the test with MDA-MB-435 melanoma. For the same compound, the growth in the test with SW-620 colon was 3.04% (active); in the test on MCF7 breast, 8.14% (active); in the test with HCT-116 colon, -33.3% (active); with HCC-2998 colon, 45.3%; with KM12 colon, 13.1%.
